Data taken from the supplement of paper PMC6555819.

Key:
Assay in all cases: PBM binding z-score (relative to random genomic background probes); higher = stronger binding; sequences stand for … in GC…GCGATTGACAGCGTAGAATGAAGG
[1] = tested on: RARb homodimer (NR concentration 270 nM)
How it was run: (§1)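 Probes were double-stranded and carried 34-nt variable regions with direct-repeat seeds, single-nucleotide variants, half-site ablations and random human genomic background sequences, printed on custom Agilent 4×180K protein-binding microarrays. Arrays were incubated 1 h with ligand-free nuclear receptor dimers in PBS pH 7.4, 2% milk, 0.02% Triton X-100, 1 mM DTT, 0.2 mg/mL BSA and 0.4 mg/ml salmon testes DNA. Antibodies against each partner (one per run) detected binding, and scanned fluorescence was regression-normalized. Binding z-scores use the random background probes as reference.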

[2] = tested on: RARg:RXRa (NR concentration 270 nM, RXRa partner concentration 90 nM)
How it was run: as §1

[3] = tested on: RARg homodimer (NR concentration 270 nM)
How it was run: as §1

[4] = tested on: RXRa DBDmut IVT, anti-RXR (DBD mutation: RXRa K156A/R161A, NR concentration 90 nM)
How it was run: as §1

[5] = tested on: RXRa homodimer (NR concentration 180 nM)
How it was run: as §1

[6] = tested on: THRa:RXRa (NR concentration 90 nM, RXRa partner concentration 90 nM)
How it was run: as §1

[7] = tested on: THRa homodimer (NR concentration 90 nM)
How it was run: as §1

[8] = tested on: VDR homodimer (NR concentration 270 nM)
How it was run: as §1

Row | Sequence | PBM binding z-score [1] | PBM binding z-score [2] | PBM binding z-score [3] | PBM binding z-score [4] | PBM binding z-score [5] | PBM binding z-score [6] | PBM binding z-score [7] | PBM binding z-score [8]
1 | TGTATTAGTTGATTAGGGCAACCGAAACAGCGGA | 0.715 | 0.692 | 0.807 | -0.317 | -0.0234 | 0.551 | 0.64 | 0.784
2 | CGTTCAAGGTCAATGCTAGGTCAGTGAAAGCATT | 4.78 | 7.74 | 7.18 | 4.09 | 5.88 | 4.72 | 3.33 | 3.44
3 | TCAGACAGGTGAAGGTAACTAAGGTACGCAGTCG | 0.841 | 0.733 | 0.744 | 1.14 | 1.05 | 1.43 | 0.595 | -0.102
4 | ATATGTAGGTTTAGGGTCATTCAGGTTGGTTCGC | 3.05 | 3.53 | 2.43 | 2.74 | 4.4 | 4.23 | 4.2 | 4.83
5 | ATCTCCAGGTAAAAGTTCAGTGAATCCCGAGGAT | 2.54 | 2.14 | 2.33 | 0.595 | 1.94 | 1.57 | 0.432 | 1.84
6 | CGTCCAAGGTCAATGGTAGGTCAGTGAAAGCATT | 5.21 | 7.79 | 6.78 | 3.44 | 5.41 | 4.33 | 2.72 | 2.73
7 | ACTTACGGGCCAACGAGGTTATAGCACGCGTATA | 1.08 | 0.977 | 0.949 | 0.889 | 1.01 | 1.76 | 0.399 | 1.31
8 | TCTTGTAGATCCGCAGGTTAAGAAAGCTGGCCAA | -0.00283 | -0.252 | -0.631 | 0.638 | 0.152 | 0.0319 | -0.513 | -0.38
9 | TCGCGTAGGTTAGTCGGGGCATTCAGCCAACATA | 0.519 | 0.0765 | -0.112 | 0.21 | -0.0315 | 1.26 | -0.0265 | 0.208
10 | CAATCTAGGTCAAGGTCAAAGTCGGTTTGTGCCA | 5.05 | 5.89 | 6.37 | 3.25 | 5.61 | 4.65 | 4.37 | 4.3
11 | TCTTGTAGATCAAAGGTTAAGAGAGCCGAAGCCT | 1.45 | 1.84 | 0.766 | 0.28 | 3.32 | 1.18 | -0.582 | -0.415
12 | CAAACTAGGTCACCGGAAGGTCAAAGTGCGCATG | 5.82 | 8.58 | 7.66 | 2.19 | 6.73 | 4.72 | 3.05 | 3.53
13 | ACAGACAGGTGAGTGAAGGTAACACAGCTGGACG | 0.48 | 0.416 | 0.789 | -0.436 | 0.647 | 1.87 | -0.183 | -0.21
14 | TCTTGTATATCAAAGGTTAAGAAAGCCGAAGCCT | 1.82 | 1.98 | 1.32 | 0.935 | 2.92 | 1.58 | 0.181 | 0.26
15 | CCGACTGGGGCATAAGGTAACCATAAGCCAGCCC | 0.572 | 0.385 | 0.436 | -0.779 | 0.252 | 1.72 | 1.34 | -0.312
16 | ATACTAAGGTGATCGTGAGGTCGTTGATACTAAC | 1.76 | 2.89 | 1.27 | 1.35 | 2.06 | 3.7 | 3.46 | 3.43
17 | CAAACTAGGTCGCAGAGGTCAAAGTCCGTGCGTA | 4.96 | 6.18 | 5.62 | 2.9 | 6.96 | 4.19 | 1.67 | 5.86
18 | TCATATCGGTAAATGCTAGGTGAAAGTCCGATCT | 0.513 | -0.0615 | 0.173 | 1.14 | 0.375 | 0.889 | 0.553 | 0.0162
19 | CCTACTGGGCCAAGAAGGTCATTGATGCCGATAA | 3.17 | 2.94 | 2.39 | 0.188 | 2.9 | 2.33 | 0.355 | 2.38
20 | CCTACTGGGCCAAGGTCGTTGATCAGTCAAAGCA | 0.763 | 0.488 | 0.541 | -0.262 | 0.465 | 1.31 | 0.184 | 1.19
21 | TATACAGGGTCAAAGGCCAGAGTCCGAATGTCGA | 3.69 | 5.63 | 4.75 | 2.69 | 6.54 | 3.62 | 0.963 | 2.67
22 | TTTCCAAGGTGAAGGTCGTTGATCCCTCTGTAGA | 2.06 | 1.51 | 1.29 | 0.389 | 1.95 | 2.94 | 1.8 | 1.37
23 | CTGACTGGGGCAAGGTTACCATAACGCACAGCCA | 1.54 | 1.43 | 1.43 | 0.0299 | 1.28 | 1.52 | 0.417 | 0.129
24 | TCTTGTAGATCAACAGGAGGTTAAGACAGATCGA | 0.499 | 0.964 | 0.323 | 0.507 | 0.916 | 0.703 | -0.723 | -0.102
25 | ATCGAAAGGTCGTTAGGTGAGTATACAGAAAGGC | 2.59 | 3.91 | 3.44 | 2.2 | 3.98 | 2.51 | 0.793 | 1.84
26 | GGAACGAAGGCAAAGTTGATAGCATCTGTCGACG | -0.905 | -0.275 | -0.151 | -0.157 | -0.084 | -0.716 | -1.21 | -1.02
27 | TAGCCTAGGTTATTCAGGGGCCAGTATAGAAAGC | 0.985 | 3.15 | 0.714 | -0.074 | 0.459 | 1.93 | -0.239 | -0.459
28 | ATCTATAGGTAAAGTTCAGTGAAAGATCGATAGA | 2.35 | 2.02 | 2.38 | 1.21 | 1.51 | 0.707 | -0.456 | 1.95
